These results are taken from PubChem BioAssay (NCATS).

Assay [1] in a line: AP1 Signaling Pathway (AID 357). Further: on the % scale 0 is the no-effect control and ±100 the full control effect. The procedure, abridged: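 ME-180 cells with beta-lactamase reporter under AP-1 response element, stimulated with EC50 EGF; compounds tested in titration series, 5 h at 37 °C. CCF4 substrate added 2.5 h at room temperature; 460/530 nm emission ratio gave %activity and AC50.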
Assay [2] deals with Cytochrome P450 1A2 (Homo sapiens) (UniProt P05177). Kind of assay: p450-cyp1a2 (AID 410; calls by dose curve; further: potency means the concentration at half of the fitted maximal effect;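 on activity change, negative = inhibition: -100% = full effect of reference inhibitor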). The procedure, abridged:
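Read-out is luminescence from luciferin produced by CYP1A2 demethylation of Luciferin-ME (100uM, at Km). Detection reagent stopped the 60 min NADPH-dependent reaction; signals were normalized to 57 uM furafylline.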

Assay [3] is described as follows: Stat Signaling Pathway (AID 446).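 Further: ME-180 cervical cancer cells given 40 pM IL-6 alongside compound; SIE-controlled beta-lactamase reporter measured as 460/530 nm FRET emission ratio; on the % scale 0 is the no-effect control and ±100 the full control effect.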 The procedure, abridged:
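Overnight-plated ME-180 cells bearing a STAT Inducible Element beta-lactamase reporter; 5 h co-exposure to compound and 40 pM IL-6; values normalized to 300 pM IL-6 and 125 nM JAK inhibitor controls.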

The target of assay [4] is Glucocorticoid receptor (Homo sapiens) (UniProt P04150). Kind of assay: GR-GFP Redistribution (AID 450;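 active means compounds whose dose series gives a full or clear partial fitted curve of increased nuclear translocation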; further: potency means the concentration at half of the fitted maximal effect). The following applies: U2OS GR-GFP nuclear translocation, laser cytometry, 2 h.
Sequence of Glucocorticoid receptor (Homo sapiens) (P04150 whole entry, looked up): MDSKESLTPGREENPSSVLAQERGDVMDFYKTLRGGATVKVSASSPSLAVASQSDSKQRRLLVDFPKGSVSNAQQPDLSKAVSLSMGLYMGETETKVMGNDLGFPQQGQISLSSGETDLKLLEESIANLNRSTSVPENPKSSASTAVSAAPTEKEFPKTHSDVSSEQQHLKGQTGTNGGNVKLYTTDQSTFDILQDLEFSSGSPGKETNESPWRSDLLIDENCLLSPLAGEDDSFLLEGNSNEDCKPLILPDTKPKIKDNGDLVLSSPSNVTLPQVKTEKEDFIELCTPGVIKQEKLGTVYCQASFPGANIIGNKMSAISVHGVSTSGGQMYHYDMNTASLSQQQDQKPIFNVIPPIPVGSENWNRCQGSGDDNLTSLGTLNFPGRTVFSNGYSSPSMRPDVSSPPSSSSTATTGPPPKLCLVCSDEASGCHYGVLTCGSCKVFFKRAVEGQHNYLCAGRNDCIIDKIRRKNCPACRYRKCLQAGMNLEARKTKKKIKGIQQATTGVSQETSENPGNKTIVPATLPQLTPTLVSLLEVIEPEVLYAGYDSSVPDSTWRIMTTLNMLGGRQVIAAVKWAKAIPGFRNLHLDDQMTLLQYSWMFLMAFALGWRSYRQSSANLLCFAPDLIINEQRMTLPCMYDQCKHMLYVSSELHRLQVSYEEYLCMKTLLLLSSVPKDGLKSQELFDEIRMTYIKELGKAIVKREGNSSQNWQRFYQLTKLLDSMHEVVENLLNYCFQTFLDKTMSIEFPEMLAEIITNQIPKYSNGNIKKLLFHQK
For assay [5] the target is unchanged. The experiment in a line: GR-EFC Redistribution (AID 451; calls by dose curve; further: potency means the concentration at half of the fitted maximal effect). The conditions noted are these: CHO-K1 GR-EFC translocation, beta-gal luminescence, 2 h. The method in brief:
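CHO-K1 cells expressing nuclear EA and GR-ED fragments of b-gal; compounds titrated up to 46 uM final, 2 h at 37 C. GR nuclear translocation read as complemented b-gal luminescence after 1 h RT detection.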

For assay [6], the target named is Mitogen-activated protein kinase 10 (Mus musculus) (UniProt Q61831). Kind of assay: JNK3 AlphaScreen Assay (AID 530).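 Further: kinase came from lysate of stimulated human HepG2 cells; signal reports phosphorylation of biotinylated GST-cJun 1-79 at Ser73 with 10 µM ATP; on the % scale 0 is the no-effect control and ±100 the full control effect.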 The procedure, abridged: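 HepG2 lysate (IL-1b/TNFa pre-activated) + biotin-GST-cJun 1-79 + anti-pSer73 cJun; cpd titration, 15 min RT; ATP 10 uM start; Tris pH 7.6, MgCl2, DTT, vanadate; beads in EDTA buffer; AlphaScreen.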
(Alpha assays give light when donor and acceptor beads are brought close together.)

Assay [7] addresses 3',5'-cyclic-AMP phosphodiesterase 4B (Homo sapiens) (UniProt Q07343). The experiment in a line: qHTS Assay for Inhibitors of PDE-IV (AID 607; active means well fitted activation curve with a large enough effect in the main read-out, with a control signal flat, not every such curve was filed as active; further: % of control where 0% means no effect). The procedure, abridged: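 Live HEK293 cells with a modified cyclic nucleotide-gated (CNG) channel report intracellular cAMP via membrane-potential dye fluorescence (ex 535/em 590 nm). Endogenous PDE-IV was targeted. Compounds were tested at up to 22.9 uM final; RO 20-1724 100 uM served as control.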
On the technique in general: Quantitative high-throughput screening tests each substance at several concentrations.

Assay [8] in a line: qHTS Assay for Lipid Storage Modulators (AID 1519; calls by dose curve). The conditions noted are these: Drosophila S3 cells, BODIPY lipid droplet/cell ratio, laser cytometry, cells loaded with oleic acid; for activity change, negative = inhibition: at 25.7 µM (top of the series). The method in brief: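 Cells seeded at 5,000 per well were treated with compounds over a concentration series and loaded with oleic acid (400 uM, as added). Lipid droplet fluorescence (488 nm excitation, 500-530 nm channel) was read by laser-scanning cytometry and normalized to 20 uM Triacsin C.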

Assay [9] addresses ATP-dependent 6-phosphofructokinase (Trypanosoma brucei brucei) (UniProt O15648). Kind of assay: qHTS Assay to Find Inhibitors of T. brucei phosphofructokinase: hit validation (AID 492961; active means well fitted curve in the direction sought with a large enough effect; an effect the other way counts as inactive or inconclusive;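 further: luminescence reports ADP formed as PFK phosphorylates fructose-6-phosphate with ATP; on the % scale 0 is the no-effect control and ±100 the full control effect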). The procedure, abridged:
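Inhibition of parasite PFK is measured as reduced ADP formation, quantified via luciferase after ATP depletion. Assay used 0.1 mM ATP, 0.5 mM F6P, 1.25 nM enzyme, 45 min incubation.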

In assay [10] the target is Ubiquitin carboxyl-terminal hydrolase 1 (Homo sapiens) (UniProt O94782). The experiment in a line: Inhibitors of USP1/UAF1: Pilot qHTS (AID 504865; active means well fitted curve in the direction sought with a large enough effect; an effect the other way counts as inactive or inconclusive;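 further: rhodamine fluorescence freed from ubiquitin-rhodamine substrate followed over time; top concentration of the series differs between compounds; on the % scale 0 is the no-effect control and ±100 the full control effect; nearly all actives have a fitted effect of over 35% in size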). The procedure, abridged:
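1nM USP1/UAF1 + cpd, 15 min RT; start w/ Ub-Rho 150nM final; kinetic FL 480/540 nm, 6 reads q60 s. Buffer 50mM HEPES pH 7.8, 0.5mM EDTA, 1mM TCEP, 0.01% Tween-20, 0.1 mg/ml BSA.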

Assay [11] addresses Luciferin 4-monooxygenase (Photinus pyralis) (UniProt P08659). Kind of assay: Biochemical firefly luciferase enzyme assay for NPC (AID 624030; active means well fitted curve in the direction sought with a large enough effect; an effect the other way counts as inactive or inconclusive;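 further: purified P. pyralis luciferase at 10 nM with luciferin and ATP substrate; 0% = DMSO and -100% = full luciferase inhibition by PTC124 control; nearly all actives have a fitted effect of over 70% in size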). The method in brief: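 Purified P. pyralis luciferase at 10 nM in 50 mM Tris Acetate (final), luminescence read within 5 minutes of enzyme addition to compounds. Activity normalised to PTC124 versus DMSO; concentration-response curves classed by r2, magnitude and activity.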

Assay [12] is described as follows: S16 Schwann cell PMP22 intronic element firefly luciferase assay (AID 624032; active means well fitted curve in the direction sought with a large enough effect; an effect the other way counts as inactive or inconclusive;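 further: plate controls were DMSO for no effect and PTC124 positive control mean for full effect; nearly all actives have a fitted effect of over 30% in size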). The procedure, abridged: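 Rat S16 Schwann cells stably carrying firefly luciferase driven by a PMP22 intronic element, in 10% FBS, treated 24 h at 37 C. ONE-Glo luminescence normalized to PTC124 control and DMSO (0%); curves classed by r2, magnitude and activity.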
The nature of assay [13]: qHTS profiling for inhibitors of Plasmodium falciparum proliferation (AID 504749; active means well fitted curve in the direction sought with a large enough effect; an effect the other way counts as inactive or inconclusive;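 further: 0% = DMSO vehicle and full inhibition = artemisinin control; nearly all actives have a fitted effect of over 60% in size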). The following applies: P. falciparum in erythrocytes, SYBR Green DNA, 72 h, at 12.8 µM (top of the series). The procedure, abridged:
(§1)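 SYBR Green fluorescence (ex 485 nm, em 535 nm) reports parasite DNA after 72 h compound exposure of infected red cells at 0.3% parasitemia, 2.5% hematocrit; signal normalized to 0.29 uM artemisinin and vehicle wells.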

For a further assay, the system named is C2A. Described as above. The following applies: P. falciparum in erythrocytes, SYBR Green DNA, 72 h; series mostly up to 28.7 µM. The method in brief: as §1
Another assay has as its system CP192. Described as above. The following applies: P. falciparum in erythrocytes, SYBR Green DNA, 72 h; series mostly up to 28.7 µM. The procedure, abridged: as §1
A further assay has as its system CP262. The assay is described as above. The conditions noted are these: P. falciparum in erythrocytes, SYBR Green DNA, 72 h; series mostly up to 28.7 µM. The method in brief: as §1
Another assay concerns CP286. The description is as above. The conditions noted are these: P. falciparum in erythrocytes, SYBR Green DNA, 72 h; series mostly up to 28.7 µM. The procedure, abridged: as §1
A further assay deals with FAB9. The assay is described as above. The conditions noted are these: P. falciparum in erythrocytes, SYBR Green DNA, 72 h; series mostly up to 28.7 µM. The procedure, abridged:
as §1

Assay [14] can be described thus: NFAT Signaling Pathway (AID 444). The following applies: Jurkat NFAT-bla M1, carbachol, beta-lactamase ratio, 5 h; at 17.2 µM (top of the series). The procedure, abridged:
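Jurkat cells with NFAT-driven β-lactamase reporter and co-expressed M1 receptor, stimulated with carbachol (final 1 uM, ~EC50), compound titration, 5 h at 37 °C. CCF4 loaded 1 h at RT; 460/530 nm ratio gave %activity and AC50.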

[15] abbreviates: measured here: cell count channel max response.
[16] abbreviates: measured here: lipid channel max response.

Inconclusive results are not listed. Calls of active or inactive are those of the source. Unless noted, the call rests on the fitted dose curve; in most records, active means well fitted curve in either direction with a large enough effect (not every such curve was filed as active); inconclusive means small, poorly fitted or top-dose-only effect, or another doubt; inactive means flat fitted curve, though single readings scatter. A value given as a limit tells only on which side of the number the result lay.

Sequence of Cytochrome P450 1A2 (Homo sapiens) (P05177 whole entry, looked up): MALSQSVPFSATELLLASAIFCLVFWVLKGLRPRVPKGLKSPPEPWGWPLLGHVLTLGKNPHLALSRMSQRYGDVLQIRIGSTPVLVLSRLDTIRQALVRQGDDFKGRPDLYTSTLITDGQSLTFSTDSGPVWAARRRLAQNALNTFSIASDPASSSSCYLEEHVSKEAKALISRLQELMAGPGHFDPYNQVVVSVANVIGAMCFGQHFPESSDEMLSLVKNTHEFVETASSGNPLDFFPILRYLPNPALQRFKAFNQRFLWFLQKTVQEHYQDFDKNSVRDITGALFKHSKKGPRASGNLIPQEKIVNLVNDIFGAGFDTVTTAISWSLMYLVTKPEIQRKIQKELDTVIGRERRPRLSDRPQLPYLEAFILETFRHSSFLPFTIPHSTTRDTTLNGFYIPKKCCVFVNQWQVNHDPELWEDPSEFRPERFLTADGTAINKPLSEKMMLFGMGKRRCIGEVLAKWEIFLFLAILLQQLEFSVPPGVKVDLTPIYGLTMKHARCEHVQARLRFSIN
Sequence of 3',5'-cyclic-AMP phosphodiesterase 4B (Homo sapiens) (Q07343 whole entry, looked up): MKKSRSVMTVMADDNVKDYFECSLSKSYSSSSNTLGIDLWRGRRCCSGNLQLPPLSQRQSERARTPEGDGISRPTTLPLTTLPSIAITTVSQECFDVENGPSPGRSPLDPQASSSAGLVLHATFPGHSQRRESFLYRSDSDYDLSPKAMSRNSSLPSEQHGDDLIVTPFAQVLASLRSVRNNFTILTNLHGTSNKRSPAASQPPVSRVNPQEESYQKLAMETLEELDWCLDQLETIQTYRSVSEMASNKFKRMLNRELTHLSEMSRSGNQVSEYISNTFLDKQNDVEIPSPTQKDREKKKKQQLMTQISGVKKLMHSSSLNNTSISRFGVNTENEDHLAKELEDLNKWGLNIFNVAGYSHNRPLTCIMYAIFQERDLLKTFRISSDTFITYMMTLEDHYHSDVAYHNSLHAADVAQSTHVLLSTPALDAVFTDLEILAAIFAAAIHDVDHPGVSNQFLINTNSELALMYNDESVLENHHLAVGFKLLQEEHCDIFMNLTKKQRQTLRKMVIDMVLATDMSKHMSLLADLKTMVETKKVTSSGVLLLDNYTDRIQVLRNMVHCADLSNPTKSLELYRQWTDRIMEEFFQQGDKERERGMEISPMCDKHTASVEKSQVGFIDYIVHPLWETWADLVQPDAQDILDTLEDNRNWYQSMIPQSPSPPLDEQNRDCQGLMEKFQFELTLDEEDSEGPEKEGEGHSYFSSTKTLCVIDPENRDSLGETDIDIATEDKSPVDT
Sequence of Ubiquitin carboxyl-terminal hydrolase 1 (Homo sapiens) (O94782 whole entry, looked up): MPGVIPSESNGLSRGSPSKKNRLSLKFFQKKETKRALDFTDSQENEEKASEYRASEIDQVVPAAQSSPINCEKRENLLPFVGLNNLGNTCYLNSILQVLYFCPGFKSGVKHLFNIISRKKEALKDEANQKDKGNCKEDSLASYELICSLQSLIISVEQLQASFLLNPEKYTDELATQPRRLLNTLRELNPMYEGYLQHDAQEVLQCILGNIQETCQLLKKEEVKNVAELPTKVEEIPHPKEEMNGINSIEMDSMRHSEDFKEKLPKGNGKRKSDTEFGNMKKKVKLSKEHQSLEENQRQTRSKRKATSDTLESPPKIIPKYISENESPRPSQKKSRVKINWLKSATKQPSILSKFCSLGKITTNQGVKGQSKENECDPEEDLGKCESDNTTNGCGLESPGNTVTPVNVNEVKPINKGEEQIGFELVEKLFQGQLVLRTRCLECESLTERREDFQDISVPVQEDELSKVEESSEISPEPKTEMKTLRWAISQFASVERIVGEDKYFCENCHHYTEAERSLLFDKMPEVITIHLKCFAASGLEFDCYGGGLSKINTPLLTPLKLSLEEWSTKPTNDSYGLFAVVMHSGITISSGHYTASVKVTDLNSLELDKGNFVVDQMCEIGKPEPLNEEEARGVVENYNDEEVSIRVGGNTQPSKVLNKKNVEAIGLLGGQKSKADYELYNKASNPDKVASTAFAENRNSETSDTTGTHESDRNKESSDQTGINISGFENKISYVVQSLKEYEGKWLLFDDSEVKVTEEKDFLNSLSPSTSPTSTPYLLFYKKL
Sequence of Luciferin 4-monooxygenase (Photinus pyralis) (P08659 whole entry, looked up): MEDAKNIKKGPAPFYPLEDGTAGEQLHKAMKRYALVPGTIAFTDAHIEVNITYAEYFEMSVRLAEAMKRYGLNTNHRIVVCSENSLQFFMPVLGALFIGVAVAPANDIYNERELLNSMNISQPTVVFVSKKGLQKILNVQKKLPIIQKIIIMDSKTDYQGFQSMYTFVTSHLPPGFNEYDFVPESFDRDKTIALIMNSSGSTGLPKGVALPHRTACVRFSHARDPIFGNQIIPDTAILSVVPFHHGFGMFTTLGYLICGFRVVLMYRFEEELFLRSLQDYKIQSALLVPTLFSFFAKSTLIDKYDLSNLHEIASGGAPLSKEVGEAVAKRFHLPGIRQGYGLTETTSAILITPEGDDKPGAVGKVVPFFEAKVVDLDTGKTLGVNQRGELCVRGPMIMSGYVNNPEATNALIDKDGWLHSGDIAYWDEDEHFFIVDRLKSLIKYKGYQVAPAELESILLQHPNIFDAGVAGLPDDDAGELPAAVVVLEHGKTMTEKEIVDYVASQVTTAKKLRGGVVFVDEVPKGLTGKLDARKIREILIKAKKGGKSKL
Sequence of ATP-dependent 6-phosphofructokinase (Trypanosoma brucei brucei) (O15648 whole entry, looked up): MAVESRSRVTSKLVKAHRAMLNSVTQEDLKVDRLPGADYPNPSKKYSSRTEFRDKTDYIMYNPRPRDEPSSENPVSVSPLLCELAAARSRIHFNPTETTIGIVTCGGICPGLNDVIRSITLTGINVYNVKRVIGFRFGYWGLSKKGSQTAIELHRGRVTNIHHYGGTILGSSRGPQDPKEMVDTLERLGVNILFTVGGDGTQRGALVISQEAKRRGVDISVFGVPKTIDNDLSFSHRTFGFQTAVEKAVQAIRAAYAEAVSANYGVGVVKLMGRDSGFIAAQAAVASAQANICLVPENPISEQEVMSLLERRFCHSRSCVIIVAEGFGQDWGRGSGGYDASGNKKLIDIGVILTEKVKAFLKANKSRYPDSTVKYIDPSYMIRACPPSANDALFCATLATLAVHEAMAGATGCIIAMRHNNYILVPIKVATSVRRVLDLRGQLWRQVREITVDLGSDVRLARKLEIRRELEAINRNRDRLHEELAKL

Consider `CC(=O)OCC(=O)[C@@H]1CC[C@H]2[C@H]3CC[C@H]4C[C@@H](O)CC[C@]4(C)[C@@H]3C(=O)C[C@@]12C`, for which the call in assay [1], in [3] and in assay [6] was inactive. The Potency entry in [2], in [7], in assay [9], in assay [10], in [11] and in assay [12] was “inactive” throughout. Also, the Potency entry in the assay on C2A, with CP192, with CP262, in the assay with CP286 and with FAB9 was “inactive” in each case. The Potency in [4] and in assay [5] was > 20.6 µM (inactive) each time. For the same compound, the activity change, negative = inhibition in assay [8] was -5.39% (inactive). Also, the max response in assay [8] (setting [15]) was -23.1%; in assay [8] (setting [16]) it was -26.2%. Moreover, the activity, negative = inhibition in [13] (parasite line A) is 5.9% (inactive); in assay [13] (parasite line B) it was 17.2% (inactive).

For the compound `COC1=CC(=O)O[C@@H](/C=C\c2ccccc2)C1`, the outcome in [1], in assay [3] and in assay [6] was inactive. Further, the Potency in assay [2] was 3.16 µM (active); in [4], > 20.6 µM (inactive); in assay [5] it was > 20.6 µM (inactive). In addition, the activity change, negative = inhibition in assay [14] was -0.425% (inactive); in assay [8], 1.1% (inactive). The Potency result in assay [7] was “inactive”. For the same compound, the max response in assay [8] (setting [15]) is -5.23%; in [8] (setting [16]), -0.269%.

In the case of `CCN1C[C@@]2(COC)CC[C@H](O)[C@@]34[C@@H]2C[C@@H]([C@@H]13)[C@]1(O)C[C@@H](OC)C2C[C@H]4[C@H]1[C@H]2OC(C)=O`, the result in assay [1], in assay [3] and in assay [6] was inactive. The Potency result in assay [2] and in assay [7] was “inactive” in each case. The activity change, negative = inhibition in [14] was -14.2% (inactive); in assay [8], 2.15% (inactive). Moreover, the Potency in [4] and in [5] was > 20.6 µM (inactive) in each case. Moreover, the max response in [8] (setting [15]) was -6.46%; in [8] (setting [16]) it was -5.05%.

With `CC[N@+]1(C)CCC[C@@H](OC(=O)C(O)(c2ccccc2)c2ccccc2)C1`, the compound was called inactive in assay [1], in assay [3] and in assay [6]. Besides, the Potency result in assay [2], in [7] and in assay [10] was “inactive” each time. Also, the values for the activity change, negative = inhibition in [14] and in assay [8] were -31.8% (active) and -4.06% (inactive), respectively. Also, the Potency in assay [4] and in assay [5] was > 20.6 µM (inactive) in each case. For the same compound, the values for the max response in [8] (setting [15]) and in [8] (setting [16]) were -4.84% and -5.77%, respectively.

As for `C[C@H]1CC[C@@]2(NC1)O[C@@H]1C[C@H]3[C@@H]4CC[C@@H]5C[C@@H](O)CC[C@@]5(C)[C@@H]4CC[C@]3(C)[C@@H]1[C@@H]2C`, the result in [1], in [3] and in assay [6] was inactive. Also, the Potency result in assay [2] and in assay [10] was “inactive” in each case. Also, the figures for the activity change, negative = inhibition in [14] and in [8] were 1.76% (inactive) and -2.33% (inactive), respectively. Also, the values for the max response in assay [8] (setting [15]) and in assay [8] (setting [16]) were 0.178% and -2.87%, respectively.

With `COC1=C[C@H]2C3=C([C@H]2C1=O)[C@H](NC(C)=O)CCc1cc(OC)c(OC)c(OC)c13`, the compound was classed as inactive in assay [1], in [3] and in assay [6]. Moreover, the Potency result in [2], in assay [7] and in assay [10] was “inactive” in each case. Further, the results for the activity change, negative = inhibition in [14] and in assay [8] were -4.77% (inactive) and 0.263% (inactive), respectively. The Potency in [4] and in assay [5] was > 20.6 µM (inactive) throughout. Besides, the max response in assay [8] (setting [15]) is 1.69%; in [8] (setting [16]), 2.18%.

For the compound `CC[C@]1(c2cccc(O)c2)CCCCN(C)C1`, the result in [1], in assay [3] and in assay [6] was inactive. Moreover, the Potency entry in assay [2], in [7], in assay [9], in [10], in assay [11] and in assay [12] was “inactive” each time. Besides, the Potency entry in the assay with C2A, with CP262, in the assay with CP286 and with FAB9 was “inactive” each time. For the same compound, the Potency in assay [4] and in [5] was > 20.6 µM (inactive) in each case. Moreover, the activity change, negative = inhibition in assay [8] was -0.585% (inactive). Moreover, the max response in assay [8] (setting [15]) is -13.2%; in assay [8] (setting [16]), -11.2%. Also, in assay [13] (parasite line A), the activity, negative = inhibition is -7.81% (inactive).
